Experimental findings from PubChem BioAssay (NCI) are described below.

Where “and” joins values, the source holds several entries; their conditions need not be identical. Equal values may be shown once. This is part of a sample that, as a whole, favours compounds with a hit. Of some 83,000 tested, about 20% had one in any assay.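 Testing used 96-well plates and a 48-hour single-concentration exposure. Example: -40 means 40% of the starting cells died.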 Calls of active or inactive are those of the source. The calls were made as follows: active = growth percent below 10; inactive = the rest.

In this assay the test system is MDA-MB-468 breast. Put plainly: NCI-60 one-dose screen, 48 h (100 = growth as untreated, 0 = no growth, -100 = all killed). To be noted: 10 µM unless noted.
For `COc1cc([C@@H]2c3cc4c(cc3[C@H](O)[C@H]3COC(=O)[C@@H]23)OCO4)cc(OC)c1OC`, the growth is -1.25% (active) and -3.58% (active).

As to `CN(C)c1ccc(N=Nc2cccc3ccccc23)cc1`, the growth was -26.6% (active).

On to `COc1ccc(C(=O)C(CN(C)C)CN(C)C)cc1`, for which the growth is -66.4% (active).

As to `CN1CCOCCOCCOc2ccccc2NC(=O)c2nc(cnc2N)-c2ccc(cc2)S1(=O)=O`, the growth was 41.4% (inactive).

As to `N#Cc1cccc(-c2cc(-c3ccc4c(c3)OCCO4)[nH]n2)c1`, the growth was 18.6% (inactive).

For the compound `CC(=O)OCCC(C)CCC=C(C)C` (stereo unspecified), the growth is 122% (inactive).

As for `CNC(=O)c1cc(Oc2ccc3nc(NC(=O)c4cccc(OC(F)(F)F)c4)sc3c2)ccn1`, the growth is 46% (inactive).

With `O=C(Nc1ccc(F)cc1)Nc1ccc(Cl)c([N+](=O)[O-])c1`, the growth is -3.78% (active).

With `Nc1cc2[nH]c(=O)c3ccccc3c2cc1Br`, the growth is -50.6% (active).

For the compound `Cc1ccc(C(=O)Nc2ccc(CNCCN3CCOCC3)c(C(F)(F)F)c2)cc1C#Cc1cnc2cccnn12`, the growth is -21% (active).

For the compound `N#C/C(=C\C=C\c1ccc(-c2cc(Cl)ccc2Cl)o1)c1nc2ccccc2s1`, the growth is 109% (inactive).

Turning to `CS(=O)(=O)Nc1cc(-c2ccc3ncc(C#N)c(NCc4ccccc4)c3c2)cnc1Cl`, the growth was -53.9% (active).

As to `CCc1nc2ccccc2[nH]1`, the growth was 109% (inactive).

Regarding `CCOC(=O)C1=C(C)NC(C)=C(C(=O)OCC)C1`, the growth is 97.7% (inactive) and 86.9% (inactive).

Turning to `Cc1ccc(F)c(NC(=O)Nc2ccc(-c3cccc4[nH]nc(N)c34)cc2)c1`, the growth was 15.7% (inactive).

As to `CCCCCCC(C)N(CC(C)(C)O)C(=O)c1ccc([N+](=O)[O-])cc1` (stereo unspecified), the growth was 96.1% (inactive).

With `C=C(C)[C@@H]1CC[C@]2(C(=O)NCCCN)CC[C@]3(C)[C@H](CC[C@@H]4[C@@]5(C)CC[C@H](O)C(C)(C)[C@@H]5CC[C@]43C)[C@@H]12`, the growth was -19.9% [100 µM] (active).

`O=C(Nc1ccc(Cl)c(Cl)c1)Nc1ccccc1O`: the growth is 0.995% (active).

`COc1cc(-c2cc(-c3ccc(Nc4nc(Nc5ccccc5)nc(Nc5ccc(Cl)cc5)n4)cc3)nc(N)n2)cc(OC)c1OC`: the growth was 90.7% (inactive).

Take `O=[N+]([O-])c1ccc(N/N=C\c2cc(Br)ccc2O)nc1`: the growth is -19.7% (active) and -13.5% (active).

Regarding `COc1ccc(C(=O)C2CC2c2ccc(Cl)cc2)cc1` (stereo unspecified), the growth was 98.3% (inactive).

Regarding `COc1ccc(/C(=C\c2cc(OC)c(OC)c(OC)c2)C(=O)N2CCN(c3ccccc3)CC2)cc1O`, the growth is 96.8% (inactive).

On to `O=C(NCCNc1nccc(-c2c(-c3cccc(O)c3)nc3sccn23)n1)c1cc(N2CCOCC2)cc(C(F)(F)F)c1`, for which the growth was 94.8% (inactive).

Turning to `NS(=O)(=O)c1ccc(CCn2c(SCC(=O)N/N=C/c3ccccc3O)nc3ccccc3c2=O)cc1`, the growth was 59.1% (inactive).

On to `O=C(Nc1ncc(Cc2cccc(C(F)(F)F)c2)s1)c1ccc2c(c1)OCCO2`, for which the growth was 15.6% (inactive).

In the case of `C=CCc1cc(OC)c(OC)c(OC)c1`, the growth is 91% (inactive).

For `CC[C@@H](C(=O)[C@@H](C)[C@@H](O)[C@H](C)[C@@H]1O[C@@H]([C@@H](CC)C(=O)N(CC)CC)CC[C@@H]1C)C1O[C@]2(C=CC(=O)[C@]3(CC[C@@](C)([C@H]4CC[C@](O)(CC)[C@H](C)O4)O3)O2)[C@H](C)C[C@@H]1C` (stereo partly specified), the growth is -12.9% (active).

On to `CCOc1ccc2nc(NC(=O)Nc3ccccc3C)sc2c1`, for which the growth was 20.4% (inactive).

`O=C(NCc1ccc(Cn2c(=O)sn(-c3ccccc3)c2=O)cc1)OCc1ccc2c(Br)cc(Br)c(O)c2n1`: the growth was -67.5% (active).

For the compound `COc1cc(-c2cc(-c3nc4ccc(Cl)cc4[nH]3)[nH]n2)cc(OC)c1OC`, the growth was 35.9% (inactive).

Regarding `Cc1cc(C(=O)c2ccccc2)c(C)c2c1[nH]c1ccc(Cl)cc12`, the growth was -7.26% (active).

For `Oc1c(Br)cc(Br)c2ccc(Cn3cc(-c4ccccc4C(F)(F)F)nn3)nc12`, the growth is 72.4% (inactive).

For the compound `Fc1c[c-]c(-c2ccccn2)c(F)c1.[CH3-].[Pt+2].c1ccc(P(C[PH+](c2ccccc2)c2ccccc2)c2ccccc2)cc1`, the growth was -38.3% (active).

With `O=C(CN1CCCCC1)Sc1nnc2sc3ccccc3n12`, the growth is 97.1% (inactive).

For `Cn1c2ccc(Cl)cc2c2nn(C(=O)c3ccccc3)c(=O)nc21`, the growth was 103% (inactive).

In the case of `COc1ccc(-c2nc3sc(-c4ccc(OC)cc4)c(-c4ccc(OC)cc4)n3c2/C=C/c2ccc(C(C)C)cc2)cc1`, the growth was 98.9% (inactive).
